We go through 21 molecules from PubChem BioAssay.

The nature of assay [1]: reducers of endogenous Her2 protein level, primary screen, SKBR3 breast tumor cells, AlphaScreen, ATP viability (AID 461;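 active means Her2 level under about 52% in both replicate screens, with viability over 70% of control, limit read from the data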;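 on Her2 level: lower value means less Her2 protein in the cells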;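 on viability: percent of carrier control wells set as 100% viability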). To be noted: 18-24 h, measured here: SKBR3 viability, ATP luminescence, at 10 µM. Background: In Alpha technology, singlet oxygen from a donor bead excites a nearby acceptor bead.
In assay [2] the target is Receptor tyrosine-protein kinase erbB-2 (Homo sapiens) (UniProt P04626). The assay is described as above. To be noted: 18-24 h, at 10 µM, stronger effect = lower value.
Assay [3] can be described thus: SK-BR-3 cell growth inhibitors, pilot screen, 24 h, human (AID 572;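 active means viability at or below 10% of carrier control in both of two separate runs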;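 further: compound exposure lasted between 18 and 24 h rather than exactly 24 h; 100% = carrier-treated control wells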). To be noted: SK-BR-3 viability, CellTiter-Glo luminescence, at 10 µM, stronger effect = lower value. A general note: In ATP-based viability assays light output follows the ATP content of the culture.
Assay [4] in a line: HUVEC growth inhibition – cell-based, human, primary screen (AID 575).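 Further: 100% = median of untreated cell wells with 0.1% DMSO on each plate.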 To be noted: HUVEC proliferation, CellTiter-Glo luminescence, 72 h; at 10 µM; stronger effect = lower value.
The nature of assay [5]: growth inhibitors of H69AR lung tumor, primary screen, human, duplicate replicates (AID 580;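 active means viability at or under a set limit in both replicates, limit being median viability minus 3 SD, cut at about 48% in these data, passing the limit was not always enough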;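 further: 100% = mean luminescence of untreated wells and 0% = no signal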). To be noted: H69AR lung tumor cells viability, ATP luminescence, 72 h; at 10 µM; stronger effect = lower value.
Assay [6] is described as follows: reversal of MRP1-mediated doxorubicin resistance, pilot screen, H69AR cells, doxorubicin co-treatment (AID 601;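 active means viability loss from added drug above about 55%, and viability with drug at most 40%, in both replicates, limit read from the data, passing the limit was not always enough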). To be noted: CellTiter-Glo, 72 h, at 10 µM; for differential viability (reversal): stronger effect = higher value.
Assay [7] is described as follows: Restrictive medium S. cerevisiae growth inhibition, OD615, pilot screen of yeast lifespan reduction project, restrictive growth control (AID 706;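 active means growth inhibition above a set limit, 3 SD over mean compound inhibition, in both replicates, cut at about 43% in these data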;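 further: modified DeaD lifespan yeast strain shifted to restrictive glucose medium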). To be noted: OD615, 48 h, at 10 µM, stronger effect = higher value.
Assay [8] is described as follows: viability gain of MRP-1-high H69AR cells under doxorubicin, pilot screen, MRP-1 activator project, CellTiter-Glo, duplicate (AID 807;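 active means viability increase at or above a cutoff of the median across tested compounds plus 3 SD, cut at about 8.5% in these data, passing the limit was not always enough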;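 further: compound pretreatment 18-22 h then 72 h combined with doxorubicin; 0% = doxorubicin alone and 100% = vehicle without doxorubicin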). To be noted: H69AR viability with doxorubicin, CellTiter-Glo luminescence; at 10 µM; stronger effect = higher value.
The nature of assay [9]: growth suppression of beta-catenin knockout HCT116, pilot screen, human colon tumor cells (AID 823;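 active means cell viability at or below a set limit in both duplicate runs, the limit being the all-compound median minus 4 SD, cut at about 23% in these data, passing the limit was not always enough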;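 further: 0% = wells killed by 20 µM Hyamine and 100% = untreated DMSO cell wells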). To be noted: CellTiter-Glo, 60 h, at 10 µM, stronger effect = lower value.
The nature of assay [10]: inhibitors of the yeast RAM network, pilot screen, dse1pr::URA3 reporter, 5-FOA selection (AID 869;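 active means inhibition over a set limit, the all-compound mean plus 3 SD, in both replicate runs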;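 further: 0% = DMSO wells with no growth and 100% = 10 µM 1-NA-PP1 with full growth; RAM network block rescues cells from 5-FOA so hits raise OD615 growth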). To be noted: S. cerevisiae dse1pr::URA3 5-FOA growth, OD615, 2 d; at 10 µM; stronger effect = higher value; strain carries analog-sensitive mutant Cbk1 kinase.
Assay [11] is described as follows: RAM signaling pathway blockade in yeast – S. cerevisiae, Pdr1DBD-CYC8 efflux-inhibited sensitized strain, primary screen (AID 1298;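 active means RAM network inhibition above 8.4% in each of two replicates, 3 SD over the compound average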;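 further: 0% = DMSO untreated cells without growth and 100% = 10 µM 1-NA-PP1 full growth; higher means more yeast growth rescued from 5-FOA killing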). To be noted: S. cerevisiae cbk1-as DSE1-URA3 strain, 5-FOA growth OD615, 2 d; at 50 µM; stronger effect = higher value.
The nature of assay [12]: growth suppression of PTEN-deleted HCT116, pilot screen, cell-based, HCT116 clonal line, CellTiter-Glo (AID 824;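 active means viability at or below 27.92% in each of two runs, the all-compound median minus 4 SD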;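 further: 0% = 20 µM Hyamine control and 100% = vehicle cell control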). To be noted: 60 h, at 10 µM, stronger effect = lower value.
Setting [13] is: H69AR cells + 2 uM doxorubicin, measured here: viability with 2 uM doxorubicin, stronger effect = lower value.
Setting [14] is: H69AR cells, compound alone cytotoxicity.

Structures are written as SMILES. Inconclusive results are not listed. The source made the active and inactive calls.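 How the source made its calls, unless noted: active means viability at or below 30% in both replicate assays; inconclusive means viability at or below 30% in just one of the two assays; inactive means the rest.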

Sequence of Receptor tyrosine-protein kinase erbB-2 (Homo sapiens) (P04626 whole entry, looked up): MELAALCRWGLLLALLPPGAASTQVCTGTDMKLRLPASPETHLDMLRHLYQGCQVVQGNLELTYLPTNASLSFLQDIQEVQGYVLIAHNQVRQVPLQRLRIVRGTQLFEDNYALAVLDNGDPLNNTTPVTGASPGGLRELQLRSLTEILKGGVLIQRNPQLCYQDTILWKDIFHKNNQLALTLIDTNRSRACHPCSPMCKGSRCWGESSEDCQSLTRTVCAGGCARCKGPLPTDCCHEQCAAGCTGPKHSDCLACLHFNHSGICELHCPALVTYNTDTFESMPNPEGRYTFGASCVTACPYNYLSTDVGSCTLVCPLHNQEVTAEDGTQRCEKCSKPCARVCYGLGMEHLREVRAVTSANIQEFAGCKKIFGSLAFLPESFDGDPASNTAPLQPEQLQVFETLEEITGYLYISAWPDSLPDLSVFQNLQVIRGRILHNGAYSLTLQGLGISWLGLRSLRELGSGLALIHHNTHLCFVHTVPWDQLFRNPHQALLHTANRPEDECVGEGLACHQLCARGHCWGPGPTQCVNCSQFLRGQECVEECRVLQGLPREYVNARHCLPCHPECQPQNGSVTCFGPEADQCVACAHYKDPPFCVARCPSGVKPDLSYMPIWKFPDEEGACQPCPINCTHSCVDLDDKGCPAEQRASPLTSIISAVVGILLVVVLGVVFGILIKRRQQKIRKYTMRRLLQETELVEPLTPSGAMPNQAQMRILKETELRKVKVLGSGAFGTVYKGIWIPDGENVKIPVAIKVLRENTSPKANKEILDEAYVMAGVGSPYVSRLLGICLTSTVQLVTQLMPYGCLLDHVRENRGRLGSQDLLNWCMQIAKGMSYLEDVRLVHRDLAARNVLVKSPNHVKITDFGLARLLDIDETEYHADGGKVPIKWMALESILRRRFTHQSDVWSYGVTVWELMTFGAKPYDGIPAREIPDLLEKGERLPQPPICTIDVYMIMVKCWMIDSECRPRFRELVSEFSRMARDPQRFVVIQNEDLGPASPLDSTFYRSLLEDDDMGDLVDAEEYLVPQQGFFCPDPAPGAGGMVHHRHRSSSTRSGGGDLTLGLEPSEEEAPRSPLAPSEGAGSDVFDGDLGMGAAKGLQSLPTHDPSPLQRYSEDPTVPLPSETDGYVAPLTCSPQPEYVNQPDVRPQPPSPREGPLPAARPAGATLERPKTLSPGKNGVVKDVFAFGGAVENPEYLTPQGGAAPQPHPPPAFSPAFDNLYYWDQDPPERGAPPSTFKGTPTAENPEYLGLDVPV

As to `Nc1nnc(-c2cccc(Cl)c2Cl)c(N)n1`, the viability – broadly, a read-out of living cells in per cent, often relative to untreated cells – in [1] was 109%; in [3], 109% (inactive); in assay [4], 103% (inactive); in assay [5], 97.1% (inactive); in assay [6] (setting [13]) it was 93.4%; in assay [6] (setting [14]), 97.1%. The Her2 level in [2] was 124% (inactive). The differential viability (reversal) in assay [6] (H69AR cells + 2 uM doxorubicin) is 3.66% (inactive).
`CC(Sc1nc2ccccc2s1)C(=O)N1CCOCC1` (centres undefined): the growth inhibition in [7] is 2.68% (inactive). In [8], the viability increase is -3.03% (inactive). Further, the viability in assay [9] was 95.9% (inactive). Besides, the inhibition (in general, the change of the read-out against control, counted positive when it falls) in assay [10] is 1.84% (inactive). Moreover, the RAM network inhibition in [11] was 6.03% (inactive).
Regarding `COc1ccc(-c2n[nH]c(C(F)(F)F)c2-c2cc3ccccc3o2)c(O)c1`, the viability increase in [8] was -7.49% (inactive). The results for the viability in assay [9] and in assay [12] were 59.5% (inactive) and 55% (inactive), respectively. The inhibition in [10] was -1.46% (inactive). For the same molecule, in assay [11], the RAM network inhibition was -1.35% (inactive).
`Cc1nc2ccccc2c2nc3ccccc3n12`: the growth inhibition in assay [7] is 43.3% (active). Besides, the viability increase in assay [8] is -0.65% (inactive). Besides, in [12], the viability is 62.4% (inactive). Further, in [10], the inhibition is 3.25% (inactive). For the same molecule, the RAM network inhibition in assay [11] was 0.87% (inactive).
Turning to `CN(C)CCOC(c1ccccc1)c1ccccc1` (tested in a mixture with another compound), the viability in [1] was 93.5%; in assay [3], 93.5% (inactive); in assay [4] it was 98.9% (inactive); in [5], 103% (inactive); in assay [6] (setting [13]) it was 83.7%; in [6] (setting [14]), 103%. In addition, the Her2 level in [2] was 106% (inactive). Moreover, the differential viability (reversal) in assay [6] (H69AR cells + 2 uM doxorubicin) was 19.3% (inactive).
With `COc1ccc2cc([C@H](C)C(=O)O)ccc2c1`, the viability is 93.5% in assay [1]; 93.5% (inactive) in assay [3]; 111% (inactive) in [4]; 94.8% (inactive) in [5]; 83% in assay [6] (setting [13]); 94.8% in [6] (setting [14]). In addition, the Her2 level in assay [2] is 107% (inactive). Besides, the differential viability (reversal) in assay [6] (H69AR cells + 2 uM doxorubicin) was 11.8% (inactive).
Take `C[C@H]1C[C@H]2[C@@H]3CCC4=CC(=O)C=C[C@]4(C)[C@@]3(Cl)[C@@H](O)C[C@]2(C)[C@@]1(O)C(=O)CO`: the viability in assay [1] was 110%; in assay [3], 110% (inactive); in assay [4], 91.4% (inactive); in assay [5], 97.5% (inactive); in assay [6] (setting [13]), 103%; in assay [6] (setting [14]), 97.5%. For the same molecule, the Her2 level in assay [2] was 112% (inactive). In addition, in [6] (H69AR cells + 2 uM doxorubicin), the differential viability (reversal) is -5.3% (inactive).
`COc1ccc2cc(C(=O)Nc3c(C)n(C)n(-c4ccccc4)c3=O)sc(=O)c2c1OC`: the viability increase in assay [8] is -1.5% (inactive). Also, the results for the viability in assay [9] and in assay [12] were 97.7% (inactive) and 92.6% (inactive), respectively. Besides, the inhibition in assay [10] is 2.33% (inactive). In addition, the RAM network inhibition in assay [11] is 0.16% (inactive).
As for `C[C@]12CC[C@@H]3c4ccc(OS(=O)(=O)O)cc4CC[C@H]3[C@@H]1CCC2=O`, the viability in [1] was 87%; in [3] it was 87% (inactive); in assay [4], 99.6% (inactive). Besides, the Her2 level in assay [2] is 108% (inactive).
For `OCCN(CCO)c1nc(N2CCCCC2)c2nc(N(CCO)CCO)nc(N3CCCCC3)c2n1`, in that order: 117%, 117% (inactive), 79.6% (inactive) and 94.5% (inactive).
Turning to `CCCCC(=O)O[C@]1(C(=O)CO)CC[C@H]2[C@@H]3CCC4=CC(=O)CC[C@]4(C)[C@H]3[C@@H](O)C[C@@]21C`, the viability was 111% in assay [1]; 111% (inactive) in assay [3]; 101% (inactive) in [4]; 96.3% (inactive) in assay [5]; 93.3% in [6] (setting [13]); 96.3% in assay [6] (setting [14]). Further, the Her2 level in assay [2] is 108% (inactive). In addition, in assay [6] (H69AR cells + 2 uM doxorubicin), the differential viability (reversal) is 3.07% (inactive).
As for `CCCC(=O)O[C@]1(C(=O)CCl)[C@@H](C)C[C@H]2[C@@H]3CCC4=CC(=O)C=C[C@]4(C)[C@@]3(F)C(=O)C[C@@]21C`, the viability was 88.5% in [1]; 88.5% (inactive) in [3]; 81.2% (inactive) in assay [4]; 87.8% (inactive) in assay [5]; 81.4% in assay [6] (setting [13]); 87.8% in assay [6] (setting [14]). Moreover, in assay [2], the Her2 level was 122% (inactive). In addition, the differential viability (reversal) in [6] (H69AR cells + 2 uM doxorubicin) was 6.43% (inactive).
On to `CC(C)Sc1nc(O)c(Cc2ccccc2)c(=O)[nH]1`, for which the growth inhibition in assay [7] was -0.8% (inactive). In addition, in [8], the viability increase is -0.54% (inactive). The viability in [9] was 104% (inactive). For the same molecule, the inhibition in assay [10] is 2.81% (inactive). Moreover, the RAM network inhibition in [11] was 6.91% (inactive).
For the molecule `O=C(NCC1CCCCN1)c1cc(OCC(F)(F)F)ccc1OCC(F)(F)F` (centres undefined), the viability is 86% in [1]; 86% (inactive) in assay [3]; 91.8% (inactive) in [4]; 97.9% (inactive) in assay [5]; 102% in assay [6] (setting [13]); 97.9% in assay [6] (setting [14]). In assay [2], the Her2 level was 101% (inactive). For the same molecule, the differential viability (reversal) in [6] (H69AR cells + 2 uM doxorubicin) is -4.55% (inactive).
`CCN(CC)CCNC(=O)c1ccc(N)cc1`: the viability in assay [1] is 97.5%; in assay [3], 97.5% (inactive); in [4], 99.2% (inactive); in assay [5], 88.1% (inactive); in [6] (setting [13]) it was 98.8%; in assay [6] (setting [14]), 88.1%. Also, the Her2 level in [2] was 136% (inactive). Besides, the differential viability (reversal) in [6] (H69AR cells + 2 uM doxorubicin) is -10.7% (inactive).
On to `Cc1cn([C@H]2C[C@H](N=[N+]=[N-])[C@@H](CO)O2)c(=O)[nH]c1=O`, for which the viability in assay [1] is 91.5%; in assay [3], 91.5% (inactive); in assay [4], 104% (inactive); in assay [5], 96.5% (inactive); in assay [6] (setting [13]), 92.4%; in assay [6] (setting [14]), 96.5%. In addition, the Her2 level in [2] is 90% (inactive). In [6] (H69AR cells + 2 uM doxorubicin), the differential viability (reversal) is 4.1% (inactive).
Take `O=C(CSCc1ccco1)Nc1cc(C(F)(F)F)ccc1N1CCOCC1`: in [8], the viability increase was -5.7% (inactive). Besides, the values for the viability in assay [9] and in [12] were 63.4% (inactive) and 79.1% (inactive), respectively. The inhibition in assay [10] is 1.91% (inactive). Also, in assay [11], the RAM network inhibition is 4.46% (inactive).
Consider `C[C@@H]1C[C@H]2[C@@H]3CCC4=CC(=O)C=C[C@]4(C)[C@@]3(F)[C@@H](O)C[C@]2(C)[C@H]1C(=O)CO`, for which the viability in [1] was 84%; in [3] it was 84% (inactive); in assay [4], 102% (inactive); in assay [5] it was 91.2% (inactive); in assay [6] (setting [13]), 102%; in assay [6] (setting [14]), 91.2%. Moreover, the Her2 level in assay [2] is 150% (inactive). The differential viability (reversal) in assay [6] (H69AR cells + 2 uM doxorubicin) was -10.7% (inactive).
As for `CC(=O)OCC(=O)[C@@]12OC3(CCCC3)O[C@@H]1C[C@H]1[C@@H]3CCC4=CC(=O)C=C[C@]4(C)[C@@]3(F)[C@@H](O)C[C@@]12C`, the viability is 132% in assay [1]; 132% (inactive) in [3]; 86.6% (inactive) in [4]; 83.1% (inactive) in assay [5]; 80.3% in assay [6] (setting [13]); 83.1% in assay [6] (setting [14]). For the same molecule, the Her2 level in [2] is 91.5% (inactive). Also, the differential viability (reversal) in assay [6] (H69AR cells + 2 uM doxorubicin) was 2.75% (inactive).
Consider `O=C(c1cc(-c2ccccc2O)on1)N1CCc2ccccc2C1`, for which, in assay [8], the viability increase is -0.83% (inactive). Further, the viability in [9] was 97.9% (inactive); in assay [12], 90.5% (inactive). The inhibition in [10] is 0.485% (inactive). Further, the RAM network inhibition in assay [11] was 7.78% (inactive).
Regarding `C[N+]12CCC(CC1)C(OC(=O)C(O)(c1ccccc1)c1ccccc1)C2` (centres undefined), the viability in assay [1] was 97.5%; in [3] it was 97.5% (inactive); in assay [4] it was 100% (inactive); in assay [5], 90.7% (inactive); in assay [6] (setting [13]), 78.7%; in assay [6] (setting [14]), 90.7%. For the same molecule, the Her2 level in [2] is 96.5% (inactive). Moreover, the differential viability (reversal) in [6] (H69AR cells + 2 uM doxorubicin) was 11.9% (inactive).
